From PubChem BioAssay AID651903 (Broad Institute, 2012)
The whole screen tested about 22,000 compounds, of which about 1,100 (5%) were called active. This is one part of a sample in which actives are shown more often than they occur. Unmarked numbers belong to inactive results. Rule as the data show it: active = activity score above about 55%; inconclusive = no clear call, values can overlap the other calls; inactive = below that.

Assay: T. cruzi growth inside host cells – cell-based, plate reader, single point, set 2, primary screen (AID 651903);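 also: parasites and compound incubated about four days before reading; 0% = median of neutral control wells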
Conditions: intracellular Trypanosoma cruzi in host cells, at 5.01 µM, stronger effect = higher value

For C[C@@H]1CN([C@@H](C)CO)C(=O)Cc2cc(NC(=O)Nc3cccc4ccccc34)ccc2O[C@@H]1CN(C)CC1CCCCC1, the activity score (inhibition) was 59.9% (active).
In the case of C[C@@H]1CN([C@@H](C)CO)C(=O)Cc2cc(NC(=O)Nc3ccc4c(c3)OCO4)ccc2O[C@@H]1CN(C)CC1CCCCC1, the activity score (inhibition) is reported as 78.2% (active).
For C[C@H]1CN([C@@H](C)CO)C(=O)c2cc(NC(=O)Nc3ccc4c(c3)OCO4)ccc2O[C@@H]1CN(C)Cc1ccc(Oc2ccccc2)cc1, the activity score (inhibition) was 70.1% (active).
With C[C@@H]1CN([C@H](C)CO)C(=O)c2cc(NC(=O)c3ccncc3)ccc2O[C@H]1CN(C)Cc1ccc(Oc2ccccc2)cc1 the activity score (inhibition) was 85.4% (active).
In the case of C[C@H](CO)N1C[C@H](C)[C@H](CN(C)Cc2ccc(Oc3ccccc3)cc2)Oc2c(NC(=O)CCCCCC(=O)Nc3ccccc3N)cccc2C1=O, the activity score (inhibition) is reported as 65.5% (active).
In the case of C[C@H](CO)N1C[C@H](C)[C@H](CN(C)S(=O)(=O)c2ccccc2)Oc2c(NC(=O)CCCCCC(=O)Nc3ccccc3N)cccc2C1=O, the activity score (inhibition) is reported as 58.6% (active).
With C[C@H](CO)N1C[C@H](C)[C@@H](CN(C)Cc2ccccc2)Oc2c(NC(=O)CCCCCC(=O)Nc3ccccc3N)cccc2C1=O the activity score (inhibition) was 75.8% (active).
With Cc1noc(C)c1S(=O)(=O)Nc1ccc2c(c1)C(=O)N([C@@H](C)CO)C[C@H](C)[C@H](CN(C)Cc1ccc(C(=O)Nc3ccccc3N)cc1)O2 the activity score (inhibition) was 74% (active).
In the case of C[C@H]1CN([C@@H](C)CO)C(=O)Cc2cc(NS(=O)(=O)c3ccccc3)ccc2O[C@H]1CN(C)Cc1ccc(C(=O)Nc2ccccc2N)cc1, the activity score (inhibition) is reported as 69.5% (active).
With Cc1ccc(S(=O)(=O)Nc2ccc3c(c2)CC(=O)N([C@@H](C)CO)C[C@H](C)[C@H](CN(C)Cc2ccc(C(=O)Nc4ccccc4N)cc2)O3)cc1 the activity score (inhibition) was 66.2% (active).
In the case of C[C@H]1CN([C@@H](C)CO)C(=O)Cc2cc(NC(=O)Cc3cn(C)c4ccccc34)ccc2O[C@@H]1CN(C)Cc1ccccc1, the activity score (inhibition) is reported as 57.4% (active).
In the case of C[C@H]1CN([C@@H](C)CO)C(=O)Cc2cc(NC(=O)Cc3cn(C)c4ccccc34)ccc2O[C@@H]1CN(C)Cc1ccc(C(F)(F)F)cc1, the activity score (inhibition) is reported as 65.6% (active).

Point of comparison: C[C@H](CO)N1C[C@H](C)[C@@H](CN(C)Cc2ccccc2)Oc2ccc(NC(=O)Nc3ccc4c(c3)OCO4)cc2C1=O, activity score (inhibition) -2%. Against it:
- C[C@H]1CN([C@@H](C)CO)C(=O)c2cc(NC(=O)Nc3ccc4c(c3)OCO4)ccc2O[C@@H]1CN(C)CC1CCCCC1 — higher, 8.83%
- C[C@H]1CN([C@@H](C)CO)C(=O)Cc2cc(NC(=O)Nc3cccc4ccccc34)ccc2O[C@H]1CN(C)CC1CC1 — lower, -24.3%
- C[C@@H]1CN([C@@H](C)CO)C(=O)Cc2cc(NC(=O)C3CCCCC3)ccc2O[C@@H]1CN(C)CC1CCCCC1 — lower, -4.58%
- COc1ccc(NC(=O)Nc2ccc3c(c2)CC(=O)N([C@@H](C)CO)C[C@H](C)[C@@H](CN(C)CC2CCCCC2)O3)cc1 — lower, -4.28%
- C[C@H](CO)N1C[C@H](C)[C@H](CN(C)C(=O)Nc2ccc3c(c2)OCO3)Oc2ccc(NS(=O)(=O)c3ccc(Cl)cc3)cc2CC1=O — lower, -5.11%
- C[C@H](CO)N1C[C@H](C)[C@@H](CN(C)Cc2ccccc2C(F)(F)F)OCc2cn(nn2)CCCC1=O — lower, -23.6%
- Cc1noc(C)c1NC(=O)Nc1ccc2c(c1)C(=O)N([C@H](C)CO)C[C@H](C)[C@@H](CN(C)C(=O)Nc1ccccc1)O2 — lower, -16.8%
- C[C@@H]1CN([C@@H](C)CO)C(=O)Cc2cc(NC(=O)C3CC3)ccc2O[C@@H]1CN(C)S(C)(=O)=O — lower, -20.7%
- C[C@@H]1CN([C@@H](C)CO)C(=O)c2cc(NC(=O)Nc3ccc4c(c3)OCO4)ccc2O[C@@H]1CN(C)Cc1ccc(Oc2ccccc2)cc1 — higher, 17.5%
- C[C@@H]1CN([C@@H](C)CO)C(=O)c2cc(NC(=O)c3ccncc3)ccc2O[C@@H]1CN(C)Cc1ccncc1 — lower, -7.68%
- C[C@@H]1CN([C@@H](C)CO)C(=O)c2cc(NC(=O)c3ccncc3)ccc2O[C@H]1CN(C)Cc1ccc(C(=O)O)cc1 — lower, -2.84%
- C[C@@H]1CN([C@@H](C)CO)C(=O)Cc2cc(NC(=O)C3CCCCC3)ccc2O[C@@H]1CN(C)Cc1ccc(-c2ccccc2)cc1 — higher, 43.3%
- Cc1ccc(S(=O)(=O)N(C)C[C@@H]2Oc3ccc(NC(=O)Cn4cnnn4)cc3CC(=O)N([C@H](C)CO)C[C@H]2C)cc1 — higher, 9.72%
- C[C@@H]1CN([C@@H](C)CO)C(=O)c2cccc(NS(=O)(=O)c3ccc(F)cc3)c2O[C@@H]1CN(C)Cc1ccc(C(=O)O)cc1 — lower, -4.66%
- C[C@@H]1CN([C@H](C)CO)C(=O)Cc2cc(NC(=O)CCC(F)(F)F)ccc2O[C@@H]1CN(C)CC1CCCCC1 — lower, -9.63%
- C[C@H]1CN([C@@H](C)CO)C(=O)c2cccc(NC(=O)CCCCCC(=O)Nc3ccccc3N)c2O[C@H]1CN(C)C(=O)Nc1ccccc1 — lower, -8.85%
- C[C@@H]1CN([C@H](C)CO)C(=O)c2cccc(NC(=O)CCCCCC(=O)Nc3ccccc3N)c2O[C@@H]1CN(C)C(=O)Nc1ccccc1 — higher, 16.9%
- C[C@H]1CN([C@@H](C)CO)C(=O)c2cccc(NC(=O)Nc3ccccc3)c2O[C@H]1CN(C)Cc1ccc(Oc2ccccc2)cc1 — higher, 13.5%
- C[C@H](CO)N1C[C@H](C)[C@@H](CN(C)C(=O)Nc2ccccc2)Oc2c(NC(=O)CCCCCC(=O)Nc3ccccc3N)cccc2C1=O — lower, -11.7%
- C[C@@H]1CN([C@@H](C)CO)C(=O)c2cccc(NC(=O)Nc3cccc4ccccc34)c2O[C@H]1CN(C)S(=O)(=O)c1ccccc1 — lower, -9.51%
- C[C@H]1CN([C@@H](C)CO)C(=O)c2cccc(NC(=O)CCCCCC(=O)Nc3ccccc3N)c2O[C@@H]1CN(C)S(=O)(=O)c1cn(C)cn1 — lower, -40.6%
- CC(C)NC(=O)Nc1cccc2c1O[C@@H](CN(C)S(=O)(=O)c1ccc(F)cc1)[C@@H](C)CN([C@H](C)CO)C2=O — lower, -25.4%
- C[C@@H]1CN([C@@H](C)CO)C(=O)CCCn2cc(nn2)CO[C@@H]1CN(C)C(=O)c1ccncc1 — lower, -21.4%
- COc1ccc(S(=O)(=O)Nc2ccc3c(c2)C(=O)N([C@@H](C)CO)C[C@@H](C)[C@@H](CN(C)S(C)(=O)=O)O3)cc1 — lower, -8.35%
- CC(C)NC(=O)Nc1cccc2c1O[C@H](CN(C)Cc1ccc3c(c1)OCO3)[C@H](C)CN([C@H](C)CO)C2=O — lower, -10.8%
- COc1ccc(S(=O)(=O)N(C)C[C@H]2Oc3ccc(NS(=O)(=O)c4c(C)noc4C)cc3CC(=O)N([C@@H](C)CO)C[C@H]2C)cc1 — lower, -2.67%
- C[C@H](CO)N1C[C@H](C)[C@@H](CN(C)S(=O)(=O)c2ccccc2)Oc2c(NS(=O)(=O)c3cn(C)cn3)cccc2C1=O — lower, -8.44%
- COc1ccc(NC(=O)Nc2ccc3c(c2)C(=O)N([C@@H](C)CO)C[C@H](C)[C@@H](CN(C)S(=O)(=O)c2ccc(Cl)cc2)O3)cc1 — higher, 16.5%
- CC(C)NC(=O)Nc1cccc2c1O[C@H](CN(C)S(=O)(=O)c1ccccc1)[C@@H](C)CN([C@@H](C)CO)C2=O — higher, 0.345%
- COc1ccc(CN(C)C[C@@H]2Oc3c(NC(=O)C4CC4)cccc3C(=O)N([C@@H](C)CO)C[C@H]2C)cc1 — lower, -27.5%
- C[C@@H]1CN([C@H](C)CO)C(=O)c2cc(NS(=O)(=O)c3cn(C)cn3)ccc2O[C@@H]1CN(C)Cc1ccc(C(=O)Nc2ccccc2N)cc1 — higher, 3.44%
- C[C@@H]1CN([C@@H](C)CO)C(=O)c2cc(NS(=O)(=O)c3ccccc3)ccc2O[C@@H]1CN(C)Cc1ccc(C(=O)Nc2ccccc2N)cc1 — higher, 34.8%
- Cc1ccc(S(=O)(=O)Nc2ccc3c(c2)CC(=O)N([C@@H](C)CO)C[C@H](C)[C@H](CN(C)Cc2ccccc2)O3)cc1 — higher, 12.2%
- C[C@H](CO)N1C[C@H](C)[C@H](CN(C)Cc2ccc(C(=O)Nc3ccccc3N)cc2)Oc2ccc(NS(C)(=O)=O)cc2C1=O — higher, 16%
- COc1ccc(S(=O)(=O)Nc2ccc3c(c2)CC(=O)N([C@@H](C)CO)C[C@@H](C)[C@@H](CN(C)Cc2ccc(C(=O)Nc4ccccc4N)cc2)O3)cc1 — higher, 54%
- Cc1ccc(S(=O)(=O)Nc2ccc3c(c2)C(=O)N([C@@H](C)CO)C[C@@H](C)[C@@H](CN(C)Cc2ccc(C(=O)Nc4ccccc4N)cc2)O3)cc1 — higher, 23.3%
- C[C@@H]1CN([C@H](C)CO)C(=O)c2cc(NC(=O)Nc3ccccc3)ccc2O[C@H]1CN(C)Cc1ccc(Cl)c(Cl)c1 — lower, -34%
- C[C@@H]1CCCCO[C@@H](CN(C)S(=O)(=O)c2cccs2)[C@@H](C)CN([C@H](C)CO)C(=O)c2cc(NC(=O)Nc3ccc(F)cc3)ccc2O1 — higher, 21.5%
- O=C(NO)c1cccc(C(=O)N/N=C/c2cccnc2Cl)c1 — higher, 1.22%
- C[C@@H]1CN([C@H](C)CO)C(=O)Cc2cc(NC(=O)Cc3cn(C)c4ccccc34)ccc2O[C@@H]1CN(C)S(=O)(=O)c1ccccc1 — higher, 47.8%
- C[C@H]1CN([C@@H](C)CO)C(=O)Cc2cc(NC(=O)Cc3cn(C)c4ccccc34)ccc2O[C@H]1CN(C)Cc1ccccc1 — higher, 11.1%
- C[C@H](CO)N1C[C@H](C)[C@H](CN(C)Cc2ccncc2)Oc2ccc(NC(=O)Cc3cn(C)c4ccccc34)cc2CC1=O — higher, 4.58%
- C[C@H](CO)N1C[C@H](C)[C@H](CN(C)C(=O)Nc2ccc(F)cc2)Oc2ccc(NC(=O)Cc3cn(C)c4ccccc34)cc2CC1=O — lower, -2.27%
